For eight compounds, Potency results are on record in PubChem BioAssay (Tox21).

Values without a mark were called inactive. Results filed as inconclusive are left out. The source made the active and inactive calls. Unless noted, the call rests on the fitted dose curve.

Test [1] is described as follows: Nuclear factor erythroid 2-related factor 2/antioxidant responsive element (Nrf2/ARE) small molecule agonists: qHTS cell viability counter screen in human keratinocytes (AID 1919968; active means well fitted curve in the direction sought with a large enough effect in the repeat runs; an effect the other way counts as inactive or inconclusive; further: nearly all actives have a fitted effect of over 55% in size). An outline of the steps:
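Parallel cytotoxicity read: KeratinoSens HaCaT cells, compound treatment 23 h, viability by CellTiter-Fluor fluorescence 1 h post-reagent.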

Test [2] can be described thus: Nuclear factor erythroid 2-related factor 2/antioxidant responsive element (Nrf2/ARE) small molecule agonists: luciferase reporter gene qHTS assay in human keratinocytes (AID 1919969). Further: nearly all actives have a fitted effect of over 35% in size.
Test [3] addresses Gonadotropin-releasing hormone receptor (Homo sapiens) (UniProt P30968). Kind of test: Human gonadotropin-releasing hormone receptor (GnRHR) small molecule agonists, calcium flux assay in GnRHR-HEK293 cells (AID 1920063). Further: nearly all actives have a fitted effect of over 35% in size. The method, boiled down:
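Calcium flux, agonist mode, human GnRHR stably integrated in HEK293; dye 1 h at 37 C before compound; Ex/Em=480/540 kinetic read, 3 min; 15 concentrations, triplicate.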

In test [4] the target is KiSS-1 receptor (Homo sapiens) (UniProt Q969F8). Kind of test: Human kisspeptin (KISS1R) small molecule agonists, calcium flux assay in KISS1R-HEK293 cells (AID 1920064; active means well fitted curve in the direction sought with a large enough effect in the repeat runs; an effect the other way counts as inactive or inconclusive). An outline of the steps:
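Triplicate 15-concentration series were applied to dye-loaded human KISS1R HEK293 cells, and agonist-evoked calcium fluorescence was captured for 3 min.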

The nature of test [5]: G protein-coupled receptor (GPCR) small molecule agonists, calcium flux assay: HEK293 wild type cell line counter screen (AID 1920065). The method, boiled down: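 Non-specific calcium responders were flagged by adding DMSO-dissolved compounds to dye-loaded cells and reading 480/540 nm fluorescence each second for 3 min; ATP served as positive control.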
A short description of test [6]: p53 small molecule agonists, cell-based qHTS assay with human liver microsomes: qHTS cell viability counter screen (AID 1963579). Further: nearly all actives have a fitted effect of over 45% in size. An outline of the steps:
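Tox21 library compounds, delivered from DMSO stocks, were tested on p53RE-bla cells together with 0.5 mg/mL human liver microsomes and 0.5 mg/mL NADPH (final) over 16 h at 37 C; CellTiter-Glo luminescence served as the cytotoxicity measure.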

Test [7] can be described thus: p53 small molecule agonists, cell-based qHTS assay with rat liver microsomes: qHTS cell viability counter screen (AID 1963580). Further: nearly all actives have a fitted effect of over 45% in size. The method, boiled down:
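Cytotoxicity counter screen: intracellular ATP read by CellTiter-Glo luminescence in the p53 reporter wells. HCT-116 p53RE-bla cells were treated for 16 h at 37 C alongside rat liver microsomes and NADPH, each 0.5 mg/mL final.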

Test [8] in a line: p53 small molecule agonists, cell-based qHTS assay: qHTS cell viability counter screen (AID 1963581). Further: nearly all actives have a fitted effect of over 45% in size. The method, boiled down: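 Multiplexed with the reporter read, a CellTiter-Glo step (30 min, room temperature) gauges ATP-based viability of HCT-116 p53RE-bla cells after 16 h compound incubation at 37 C.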
In test [9] the target is 5-hydroxytryptamine receptor 2A (Homo sapiens) (UniProt P28223). Kind of test: 5-hydroxytryptamine receptor 2A (HTR2A) small molecule antagonists, cell-based qHTS assay (AID 1963586). Further: nearly all actives have a fitted effect of over 45% in size. An outline of the steps:
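CHO cells stably expressing human HTR2A were plated for 18 h at 37 C, then loaded with calcium dye for 1 h. Compounds were preincubated 5 min at room temperature before DOI (4 nM solution) was added. Kinetic fluorescence was read for 3 min.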

Test [10] has the same target. Kind of test: 5-hydroxytryptamine receptor 2A (HTR2A) small molecule agonists, cell-based qHTS assay (AID 1963587). Further: nearly all actives have a fitted effect of over 30% in size. An outline of the steps:
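Kinetic calcium-flux fluorescence (2 min, 1 sec intervals) after compound addition in agonist mode. HTR2A-CHO cells were cultured 18 h, then dye-loaded 1 h at 37 C.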

Test [11] addresses Muscarinic acetylcholine receptor M1 (Homo sapiens) (UniProt P11229). Kind of test: Cholinergic receptor muscarinic 1 (CHRM1) small molecule antagonists, cell-based qHTS assay (AID 1963588). Further: nearly all actives have a fitted effect of over 40% in size. Further: potency means the concentration at half of the fitted maximal effect. An outline of the steps: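 Compounds were tested at 15 concentrations in three independent runs. Dye-loaded CHRM1-CHO cells were exposed 5 min at room temperature before stimulation by acetylcholine added at 50nM. Intracellular calcium was read kinetically on FDSS for 3 min.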

The target is the same in test [12]. The experiment in a line: Cholinergic receptor muscarinic 1 (CHRM1) small molecule agonists, cell-based qHTS assay (AID 1963589). Further: nearly all actives have a fitted effect of over 35% in size. The method, boiled down:
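qHTS, 15-point titration, 3 independent runs: compounds pin-transferred onto dye-loaded CHRM1-CHO cells (human M1), calcium fluorescence followed every second to detect agonism.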

The nature of test [13]: cAMP Responsive Elements (CRE) small molecule agonists, cell-based qHTS assay (AID 1963590). The method, boiled down: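 Quantitative HTS for CRE agonists: HEK 293T CRE-bla cells, overnight plating, 3 h compound incubation at 37 C/5% CO2, then 2 h room-temperature LiveBLAzer B/G FRET substrate loading.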
Test [14] is described as follows: cAMP Responsive Elements (CRE) small molecule antagonists, cell-based qHTS assay (AID 1963591; active means well fitted inhibition curve with a large enough effect in the signal ratio in the repeat runs, not every such curve was filed as active; the % refers to the signal ratio). The method, boiled down: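 Fluorescence intensity from cleaved LiveBLAzer B/G substrate (2 h, room temperature) quantified CRE-bla activity in HEK 293T cells exposed 3 h to compound with 0.25 uM final NKH477.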
Test [15] deals with Beta-2 adrenergic receptor (Homo sapiens) (UniProt P07550). The experiment in a line: Adrenergic beta2 receptor (ADRB2) small molecule antagonists, cell-based qHTS assay (AID 1963592). Further: series mostly up to about 92 µM; nearly all actives have a fitted effect of over 50% in size. The method, boiled down:
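Assay format: CHO-ADRB2 cells, 18-20hr seeding at 37C/5% CO2, then compound plus 1nM isoproterenol agonist mix for 0.5hr RT. Homogeneous time-resolved fluorescence cAMP detection after 1hr, expressed as 665/615 nm ratio.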

The target in test [16] is D(2) dopamine receptor (Homo sapiens) (UniProt P14416). Kind of test: Dopamine D2 receptor (DRD2) small molecule agonists, cell-based qHTS assay (AID 1963594). Further: nearly all actives have a fitted effect of over 35% in size. The method, boiled down: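 cAMP accumulation in DRD2-HEK293 cells measured by HTRF after 1 h detection; compounds added 10 min before NKH477 (200nM […]) forskolin-analogue stimulation, 30 min at room temperature, with Ro20-1724 present at 0.1 mM final.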

Test [17] has the same target. Kind of test: Dopamine D2 receptor (DRD2) small molecule antagonists, cell-based qHTS assay (AID 1963595; active means well fitted inhibition curve with a large enough effect in the signal ratio in the repeat runs, with a control signal flat; the % refers to the signal ratio). An outline of the steps:
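HEK293 cells stably expressing DRD2 were preincubated with 0.1 mM Ro20-1724, then with compound for 10 min at room temperature. Cells were stimulated with 200 nM NKH477 plus 12 nM quinpirole for 30 min, and cAMP was read by HTRF.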

For test [18], the target named is Beta-2 adrenergic receptor (Homo sapiens) (UniProt P07550). The experiment in a line: Adrenergic beta2 receptor (ADRB2) small molecule agonists, cell-based qHTS assay (AID 1963593).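 Further: CHO cells stably overexpressing human ADRB2.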 The method, boiled down: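 CHO cells stably over-expressing ADRB2 were plated overnight at 37C, then dosed with compounds plus a stimulation mix containing 100uM IBMX and 25uM Ro-20-1724 for 0.5hr at room temperature. cAMP was measured by HTRF competition, 1hr.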
Beta-2 adrenergic receptor (Homo sapiens), sequence (P07550 whole entry, looked up): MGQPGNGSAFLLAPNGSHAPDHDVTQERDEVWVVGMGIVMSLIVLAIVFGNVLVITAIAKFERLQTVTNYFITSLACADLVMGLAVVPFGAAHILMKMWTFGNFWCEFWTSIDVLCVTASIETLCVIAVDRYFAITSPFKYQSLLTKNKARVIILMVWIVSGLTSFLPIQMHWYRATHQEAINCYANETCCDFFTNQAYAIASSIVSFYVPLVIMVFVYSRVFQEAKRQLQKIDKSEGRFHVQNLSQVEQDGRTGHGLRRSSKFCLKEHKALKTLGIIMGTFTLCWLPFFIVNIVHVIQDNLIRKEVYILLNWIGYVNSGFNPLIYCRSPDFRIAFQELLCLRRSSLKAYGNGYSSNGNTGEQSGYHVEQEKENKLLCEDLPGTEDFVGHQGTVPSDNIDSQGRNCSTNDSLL

5-hydroxytryptamine receptor 2A (Homo sapiens), sequence (P28223 whole entry, looked up): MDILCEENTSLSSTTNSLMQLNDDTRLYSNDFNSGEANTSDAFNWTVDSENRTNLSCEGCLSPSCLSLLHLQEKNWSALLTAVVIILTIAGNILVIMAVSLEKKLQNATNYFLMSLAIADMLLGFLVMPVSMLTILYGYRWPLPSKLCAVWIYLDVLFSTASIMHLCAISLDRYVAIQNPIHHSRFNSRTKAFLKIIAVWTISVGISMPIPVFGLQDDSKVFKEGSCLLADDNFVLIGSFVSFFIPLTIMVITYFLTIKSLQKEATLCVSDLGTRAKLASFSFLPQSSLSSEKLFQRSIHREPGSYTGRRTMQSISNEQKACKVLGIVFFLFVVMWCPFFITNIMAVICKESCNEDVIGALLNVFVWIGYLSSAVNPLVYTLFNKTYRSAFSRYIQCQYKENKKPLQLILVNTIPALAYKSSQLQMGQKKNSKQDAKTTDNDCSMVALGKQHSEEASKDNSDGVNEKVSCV
D(2) dopamine receptor (Homo sapiens), sequence (P14416 whole entry, looked up): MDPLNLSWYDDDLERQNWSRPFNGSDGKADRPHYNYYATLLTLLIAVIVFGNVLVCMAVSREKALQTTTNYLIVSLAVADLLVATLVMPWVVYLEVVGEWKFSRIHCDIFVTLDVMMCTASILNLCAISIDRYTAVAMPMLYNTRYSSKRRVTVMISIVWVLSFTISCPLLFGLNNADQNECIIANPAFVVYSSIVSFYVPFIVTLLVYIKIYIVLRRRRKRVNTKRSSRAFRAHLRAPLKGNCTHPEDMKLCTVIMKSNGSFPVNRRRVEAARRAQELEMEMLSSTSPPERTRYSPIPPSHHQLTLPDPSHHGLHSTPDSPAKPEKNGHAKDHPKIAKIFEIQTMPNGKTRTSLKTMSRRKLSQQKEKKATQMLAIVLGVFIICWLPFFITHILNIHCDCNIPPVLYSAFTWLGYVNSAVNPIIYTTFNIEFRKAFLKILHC
Gonadotropin-releasing hormone receptor (Homo sapiens), sequence (P30968 whole entry, looked up): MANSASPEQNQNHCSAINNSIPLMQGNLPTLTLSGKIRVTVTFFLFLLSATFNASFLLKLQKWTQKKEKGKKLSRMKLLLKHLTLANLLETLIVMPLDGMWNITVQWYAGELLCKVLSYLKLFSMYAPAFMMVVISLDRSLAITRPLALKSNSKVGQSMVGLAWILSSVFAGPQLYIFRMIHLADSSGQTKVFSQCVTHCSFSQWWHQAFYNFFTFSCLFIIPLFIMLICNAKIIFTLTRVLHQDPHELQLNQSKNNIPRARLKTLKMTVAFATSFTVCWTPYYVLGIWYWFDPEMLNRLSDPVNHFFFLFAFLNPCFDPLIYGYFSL
Muscarinic acetylcholine receptor M1 (Homo sapiens), sequence (P11229 whole entry, looked up): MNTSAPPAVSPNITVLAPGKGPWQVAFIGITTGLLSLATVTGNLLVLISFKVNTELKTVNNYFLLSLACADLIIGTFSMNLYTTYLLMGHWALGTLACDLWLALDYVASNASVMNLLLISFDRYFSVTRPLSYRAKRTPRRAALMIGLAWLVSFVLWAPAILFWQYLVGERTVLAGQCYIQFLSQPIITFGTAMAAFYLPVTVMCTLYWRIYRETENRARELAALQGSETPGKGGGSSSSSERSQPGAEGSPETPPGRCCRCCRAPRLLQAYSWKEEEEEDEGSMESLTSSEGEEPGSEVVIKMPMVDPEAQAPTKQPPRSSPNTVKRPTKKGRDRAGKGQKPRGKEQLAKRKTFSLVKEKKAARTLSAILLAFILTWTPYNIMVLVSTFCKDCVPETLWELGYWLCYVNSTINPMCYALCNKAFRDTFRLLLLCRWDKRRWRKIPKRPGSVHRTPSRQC
KiSS-1 receptor (Homo sapiens), sequence (Q969F8 whole entry, looked up): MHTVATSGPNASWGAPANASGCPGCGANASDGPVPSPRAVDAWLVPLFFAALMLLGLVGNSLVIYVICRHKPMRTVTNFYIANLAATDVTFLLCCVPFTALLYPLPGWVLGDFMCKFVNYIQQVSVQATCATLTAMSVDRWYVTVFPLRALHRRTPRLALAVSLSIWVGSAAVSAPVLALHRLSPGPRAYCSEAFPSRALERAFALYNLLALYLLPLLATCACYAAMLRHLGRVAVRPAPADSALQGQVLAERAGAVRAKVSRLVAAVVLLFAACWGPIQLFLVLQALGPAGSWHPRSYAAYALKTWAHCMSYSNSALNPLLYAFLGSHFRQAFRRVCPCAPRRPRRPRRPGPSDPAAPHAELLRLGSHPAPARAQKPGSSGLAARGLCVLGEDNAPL

With `CCN(CC)CCNC(C(=O)OCCC(C)C)c1ccccc1` (stereo unspecified), the Potency result in test [1], in test [2], in test [3], in [4], in [5] and in test [6] was “inactive” each time. Moreover, the Potency entry in [7], in test [8], in test [9], in [10], in test [12] and in [13] was “inactive” in each case. The Potency result in test [14], in test [15], in test [16] and in test [17] was “inactive” throughout. In addition, the Potency in test [11] is 516 nM (active).

In the case of `CCC(C)(CCC(C)C)C(=O)[O-].CCC(C)(CCC(C)C)C(=O)[O-].[Zn+2]` (stereo unspecified), the Potency result in [1], in test [2], in test [3], in test [4], in test [5] and in test [6] was “inactive” throughout. The Potency result in [7], in test [8], in [9], in [10], in test [11] and in test [12] was “inactive” in each case. Further, the Potency result in test [13], in [14], in test [16] and in [17] was “inactive” in each case.

In the case of `CC(C)CCC(=O)CCC(C)C`, the Potency result in test [1], in test [2], in [3], in test [4], in test [5] and in test [6] was “inactive” in each case. Besides, the Potency result in test [7], in [8], in test [9], in test [10], in test [11] and in [12] was “inactive” throughout. In addition, the Potency result in [13], in [14], in test [15], in test [16] and in [17] was “inactive” throughout.

As for `CCCCCCC#CC(=O)OC`, the Potency entry in test [1], in test [2], in test [3], in test [4], in test [5] and in [6] was “inactive” throughout. Moreover, the Potency entry in test [7], in test [8], in test [9], in [10], in test [11] and in test [12] was “inactive” in each case. Further, the Potency result in test [13], in test [14] and in test [16] was “inactive” each time.

Consider `CC1(C)CC(O)CC(C)(C)N1[O]`, for which the Potency entry in test [1], in test [2], in test [3], in test [4], in [5] and in test [6] was “inactive” throughout. In addition, the Potency entry in test [7], in [8], in test [9], in [10], in test [11] and in [12] was “inactive” in each case. The Potency entry in [13], in test [14], in [15], in test [16] and in [17] was “inactive” in each case.

Consider `CCCOC(=O)CC`, for which the Potency entry in test [1], in [2], in [3], in test [4], in test [5] and in test [6] was “inactive” each time. Further, the Potency result in test [7], in test [8], in test [9], in test [10], in test [11] and in test [12] was “inactive” throughout. Moreover, the Potency entry in test [13], in test [14], in test [15], in test [16] and in test [17] was “inactive” in each case.

As for `OCC1CC=CCC1` (stereo unspecified), the Potency entry in [1], in [2], in [3], in test [4], in test [5] and in test [6] was “inactive” throughout. The Potency entry in [7], in [8], in test [9], in [10], in test [11] and in test [12] was “inactive” in each case. Moreover, the Potency entry in test [13], in test [14], in test [18] and in test [17] was “inactive” each time.

Turning to `C=CCCCCCCCCOC(C)=O`, the Potency entry in [1], in test [2], in [3], in [4], in test [5] and in test [6] was “inactive” throughout. The Potency entry in test [7], in test [8], in test [9], in [10], in test [11] and in test [12] was “inactive” throughout. Further, the Potency entry in test [13], in test [14], in test [16] and in test [17] was “inactive” throughout.
